# From PubChem
# KCNQ2 inh – blocks the rat KCNQ2 potassium channel; O88943; CHO-K1 KCNQ2, FluxOR thallium flux, 20 min; active compounds read low; B-score at 10 µM; 310,000 tested, 1.1% active;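 active = fluorescence ratio B-score at most minus 3 library SDs, with starting brightness B-score within 2 library SDs, cut at about -5.5 in these data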
# Target sequence (O88943 whole entry, looked up): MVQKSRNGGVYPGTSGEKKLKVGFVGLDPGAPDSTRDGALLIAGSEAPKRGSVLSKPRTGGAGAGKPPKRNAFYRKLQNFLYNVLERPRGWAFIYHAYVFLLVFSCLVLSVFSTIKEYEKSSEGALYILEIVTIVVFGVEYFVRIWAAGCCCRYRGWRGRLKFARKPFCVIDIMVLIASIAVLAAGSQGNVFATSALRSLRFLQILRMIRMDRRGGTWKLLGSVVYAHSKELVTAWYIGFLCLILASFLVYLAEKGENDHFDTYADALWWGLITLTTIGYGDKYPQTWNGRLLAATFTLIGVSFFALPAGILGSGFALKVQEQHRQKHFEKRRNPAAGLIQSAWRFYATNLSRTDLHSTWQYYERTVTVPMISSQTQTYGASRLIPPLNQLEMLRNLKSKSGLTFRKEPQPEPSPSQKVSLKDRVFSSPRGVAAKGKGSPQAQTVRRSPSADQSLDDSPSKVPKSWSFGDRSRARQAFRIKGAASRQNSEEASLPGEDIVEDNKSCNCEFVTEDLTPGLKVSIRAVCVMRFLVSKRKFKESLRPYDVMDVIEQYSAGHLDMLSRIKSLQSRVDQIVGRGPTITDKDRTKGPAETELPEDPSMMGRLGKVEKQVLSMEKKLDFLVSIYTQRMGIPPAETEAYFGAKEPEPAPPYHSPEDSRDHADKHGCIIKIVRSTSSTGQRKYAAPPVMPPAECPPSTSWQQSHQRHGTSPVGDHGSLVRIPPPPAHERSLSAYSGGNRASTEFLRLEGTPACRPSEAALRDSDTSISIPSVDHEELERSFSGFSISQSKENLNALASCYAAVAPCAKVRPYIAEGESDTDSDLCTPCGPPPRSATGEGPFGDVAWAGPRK
# KCNQ2 enhance – KCNQ2 (rat) channel potentiation; B-score at 10 µM; O88943; 310,000 tested, 0.54% active; CHO-K1 KCNQ2, FluxOR thallium flux fluorescence; active compounds read high;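 active = fluorescence ratio B-score at least 3 SD of library B-scores, with initial fluorescence B-score within 3 of them, cut at about 5.3 in these data; same plate scores as AID 2156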;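 also: B-score of peak minus minimum over baseline fluorescence ratio after K+ and Tl+ stimulus; positive B-score means potentiation of KCNQ2 with more thallium influx and brighter signal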
# * = called active by the depositor; i = inactive; · = no result shown. Only some compounds are listed: those with a hit (about 1.6% of all), similar ones and a draw of the others.
SMILES,KCNQ2 inh,KCNQ2 enhance
O=C(Nc1ccc(OCc2ccccc2)cc1)c1ccccc1,i,·
COc1cc(NC(=O)c2cc(CC(C)C)on2)c(OC)cc1Cl,-7.83*,-7.83
COc1cccc(C(=O)NCCS(=O)(=O)NCc2ccco2)c1,i,·
Cc1cccc(-n2cc(CN(C)Cc3nccn3C)c(-c3cccc(F)c3)n2)c1,-6.71*,-6.71
Cc1c(C(=O)O)cccc1-c1ccc(C=O)o1,i,·
CC(=O)N1CC=CC1(CC(C)C)C(=O)NCCc1c[nH]c2ccccc12 (centres undefined),i,0.88
CN(C)c1ccc(-c2nc3cnccn3c2Nc2ccc3c(c2)OCCO3)cc1,-6.39*,-6.39
Cc1ccc(S(=O)(=O)N2CCC(NC(=O)OC(C)C)CC2)cc1,i,0.34
COc1c(Cl)cc(Cl)cc1CNCc1ccccc1,i,·
COC(=O)c1c(C(=O)OC)c(-c2ccc(C(C)(C)C)cc2)n2c1CS(=O)C2 (centres undefined),-7.98*,-7.98
Cc1ccc(SCCNC(=S)Nc2cc(C)cc(C)c2)cc1,i,·
COc1cccc(C(=O)OCC(=O)NC(C)CCc2ccccc2)c1O (centres undefined),i,·
O=C(Cn1nnc(-c2cccc(C(F)(F)F)c2)n1)N1CCCCCC1,i,11.7*
O=C1C(Cc2ccccc2)Nc2ncnc(N3CCCCC3)c2N1Cc1ccc(Cl)cc1 (centres undefined),i,·
CCNc1ccc(Br)cc(C(=O)/C=C/c2ccc(Cl)cc2Cl)c1=O,-5.82*,-5.82
O=C(COC(=O)CC(c1ccccc1)c1ccccc1)Nc1ccc(F)c(F)c1,-8.08*,-8.08
O=[N+]([O-])c1ccc(NCc2ccc(Cl)cc2)nc1,i,0.01
COc1ccc(OCC(=O)Nc2ccc3nc(C)sc3c2)cc1,-9.62*,-9.62
CC1(C)C2CCC1(CS(=O)(=O)NCc1ccc(Cl)cc1Cl)C(=O)C2 (centres undefined),-5.88*,-5.88
C=CCOc1ccc(CNn2cn[nH]c2=S)cc1,i,0.06
COc1ccccc1CC(=O)Nc1cccc2ccccc12,i,·
Cc1nc(N2CCN(c3ccccn3)CC2)c2c(C)c(C(=O)Nc3ccc(Br)cc3C)sc2n1,-5.98*,-5.98
COc1ccc(CC(=S)NCCc2ccccc2)cc1,-6.02*,-6.02
CC(C)(C)c1ccc(C(=O)NCCOc2ccccc2)cc1,i,·
COC(=O)c1sccc1NC(=O)c1c(C)c(-c2cccc(Cl)c2)nc2ccccc12,-5.74*,-5.74
SMILES,KCNQ2 inh,KCNQ2 enhance
CCC(C)NC(=O)C1CCN(S(=O)(=O)c2ccc(Br)s2)CC1 (centres undefined),i,0.77
O=C(Nc1cccc(Cl)c1N1CCCC1)c1cc2ccccc2o1,-6.23*,-6.23
O=C(c1ccco1)n1nc(-c2ccccc2)nc1NCc1ccco1,i,0.1
CC(C)(C)OC(=O)N1CCC[C@H]1c1nnc(SC/C=C/c2ccccc2)o1,i,·
CCC(=O)n1nc(NCc2ccccc2OC)nc1NCc1ccccc1OC,-7.34*,-7.34
O=C(Cc1ccccc1)NNC(=O)Cc1ccccc1,i,·
CCOc1ccccc1C(=O)NC(C)c1ccc2c(c1)OCO2 (centres undefined),i,2.71
O=C(NCc1ccc2c3c(cccc13)C(=O)N2)c1cccs1,i,·
CCCCn1c(N)c(N(CCOC)C(=O)CSCc2ccc(C)cc2)c(=O)[nH]c1=O,i,1.45
C[C@@H](C(=O)NCc1ccccn1)[C@H]1C[C@]1(C)[C@H](NC(=O)OCc1ccccc1)c1ccccc1,-6.68*,-6.68
COc1cc(C2NC(=O)N(C)C(C)=C2C(=O)OCc2ccccc2)cc(Br)c1O (centres undefined),i,1.07
CC(=O)N1c2ccc(S(=O)(=O)N3CCCC(C(=O)NCc4ccccc4Cl)C3)cc2CC1C (centres undefined),-6.24*,-6.24
Cc1cccc(NC(=O)c2cccc(NC3=NC4CS(=O)(=O)CC4S3)c2)c1 (centres undefined),i,0.88
CCOC(=O)c1cc(S(=O)(=O)NC2CCC(C)CC2)cn1C (centres undefined),i,0.09
CCOc1ccc(/C=N/NC(=O)C(O)c2ccccc2)c(O)c1 (centres undefined),i,·
CCc1ccc(C(=O)Nn2c(C)nc3ccccc3c2=O)cc1,i,1.35
Cc1ccc(CNC(=S)NC2CCC(C(C)(C)C)CC2)cc1 (centres undefined),-6.86*,-6.86
Cc1ccccc1-n1c(-c2ccc(=O)[nH]n2)n[nH]c1=S,i,1.89
COc1cc(CNCCCCO)ccc1OCc1ccccc1F,i,0.1
COc1ccc(CN(C)C(=O)COC(=O)c2c(-c3ccccc3Cl)noc2C)cc1,i,·
Cc1cccn2c(=O)nc(SCC(=O)N3CCC(Cc4ccccc4)CC3)nc12,i,0.01
Cc1ccccc1CN(CC(=O)Nc1cccc([N+](=O)[O-])c1)S(=O)(=O)c1ccc(Cl)cc1,-6.64*,-6.64
CCOC(=O)c1cc(-c2ccccc2)nc2ccc(C)cc12,i,·
CC(=O)Oc1ccccc1-c1nc(/C=C/c2ccccc2)no1,i,·
CC1CC(C)CN(C(=O)c2ccc3c(c2)N(Cc2ccccc2)CCS3)C1 (centres undefined),-6.19*,-6.19
SMILES,KCNQ2 inh,KCNQ2 enhance
COc1cc(-c2nc3ccccn3c2NCC2CCCO2)ccc1O (centres undefined),i,0.81
Cc1cc(NC(=O)Cn2nc(C)c([N+](=O)[O-])c2C)no1,i,·
CCN(CCNC(=O)C1CCN(Cc2nc(-c3ccc(Cl)cc3)oc2C)CC1)c1ccccc1,-6.86*,-6.86
O=C(CCNC(=O)c1ccc(Br)cc1)Nc1ccc(S(=O)(=O)Nc2ncccn2)cc1,i,0.94
CC(C)N1CCc2c(sc(NC(=O)c3cc(-c4cccs4)nc4ccccc34)c2C(N)=O)C1,-6.42*,-6.42
Cc1cc(/C=N/n2cnnc2)c(C)n1-c1ccc(OCc2ccc(Cl)cc2Cl)cc1,i,·
CCc1cc2cc(C(=O)N3CCN(c4ccccc4)CC3)sc2s1,i,·
Cc1ccc(N2C(=O)[C@@H]3[C@H](C2=O)C2c4ccccc4C=CN2[C@@H]3C(=O)c2ccco2)c(C)c1 (some centres undefined),-6.39*,-6.39
COC(=O)c1cccc(COC(=O)c2ccc(N(C)C)cc2)c1,-6.49*,-6.49
COc1ccc(C2C(C#N)=C(N)N(c3sc4c(c3C#N)CCCC4)C3=C2C(=O)CC(C)(C)C3)cc1 (centres undefined),i,·
CC1CCCC(C)N1C(=O)CSCc1ccc(Cl)cc1 (centres undefined),-6.33*,-6.33
Cc1ccc2nc(-c3ccccc3)cc(C(=O)NCC3CCCO3)c2c1 (centres undefined),i,·
COc1ccc(OC)c(NC(=O)CCNS(=O)(=O)c2cc(Br)cnc2N)c1,i,1.96
Oc1ccc(Cl)cc1C1=NNC(c2cccs2)C1 (centres undefined),i,12.5*
COc1ccc(N(CC(=O)NCCSCc2ccccc2C)S(=O)(=O)c2ccccc2)cc1,i,0.72
CCn1c(CNc2nc3ccccc3n2C(C)C)nc2ccccc21,-8.28*,-8.28
Cc1cc(C)nc(NC(=O)c2cc(-c3ccc(C)s3)nc3ccccc23)c1,i,·
C=CCOc1ccc(C(=O)n2cc(C(=O)OC)c3ccccc32)cc1,-6.16*,-6.16
